Bioassay records: PubChem, The Scripps Research Institute Molecular Screening Center
MITF inh = human MITF inhibition, primary screen. O75030. AlphaScreen MITF homodimerization, bead proximity signal. inhibition, % at 2.6 µM. actives 0.91% (n = 650,000). AID 1259374; in the data active = inhibition above about 50%
Target sequence (O75030 whole entry, looked up): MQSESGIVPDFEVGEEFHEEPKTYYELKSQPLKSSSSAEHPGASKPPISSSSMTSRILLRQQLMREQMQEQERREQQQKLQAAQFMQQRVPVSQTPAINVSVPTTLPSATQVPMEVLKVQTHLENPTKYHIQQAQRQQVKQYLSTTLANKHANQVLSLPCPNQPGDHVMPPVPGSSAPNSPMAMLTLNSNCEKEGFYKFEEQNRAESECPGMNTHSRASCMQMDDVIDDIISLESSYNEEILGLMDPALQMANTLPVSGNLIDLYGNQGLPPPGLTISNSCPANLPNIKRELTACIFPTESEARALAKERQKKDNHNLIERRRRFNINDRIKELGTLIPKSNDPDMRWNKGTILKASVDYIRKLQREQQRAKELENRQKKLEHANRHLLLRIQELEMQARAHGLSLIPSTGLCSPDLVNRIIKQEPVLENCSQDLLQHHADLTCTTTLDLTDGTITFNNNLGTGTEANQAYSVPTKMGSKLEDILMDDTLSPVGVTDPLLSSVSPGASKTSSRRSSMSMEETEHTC
FBW7 activator = human FBW7 E3 ligase activation, primary screen | Q969H0 | AlphaScreen FBW7–phospho-cyclin E peptide binding, activator screen | normalized activity (activation), % at 26.1 µM | actives 0.13% (n = 650,000) | AID 1259310; in the data active = normalized activity above about 1.9%;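 also: purified mutant Fbw7 with reduced substrate affinity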
GPR151 ag = activators of human GPR151; Q8TDV0; PathHunter beta-arrestin GPR151 cells, luminescence; activation, % at 11.2 µM; actives 1% (n = 650,000); in the data active = activation above about 4.9%
TEAD-YAP block = TEAD-YAP interaction inhibition. HEK-TIYL cells, TEAD-Gal4/YAP UAS-luciferase luminescence. AID 1259422. actives 1.4% (n = 640,000). inhibition, % at 9.12 µM; in the data active = inhibition above about 32%
Of the large screens only hits and unclear results are named; the others gave an inactive call. Shown are actives, neighbours in structure and some others; about 3.5% of the full set was active somewhere.

CCc1nc2sccn2c(=O)c1C(=O)NCc1ncc(C(F)(F)F)cc1Cl	none
CC(=O)c1cccc(Nc2nc(=S)[nH]c3ccccc23)c1	TEAD-YAP block 61.3
Cc1ccccc1Oc1nc2c(C)cccn2c(=O)c1/C=C(\C#N)C(=O)NCC1CCCO1 (configuration not stated)	TEAD-YAP block 33
Cc1c(Cl)cccc1-c1ccc(C(=O)Nc2ccc(S(N)(=O)=O)cc2)o1	none
O=CC12c3ccccc3C(c3ccccc31)C1C(=O)N(c3ccc(Cl)cc3)C(=O)C12 (configuration not stated)	TEAD-YAP block 44
CCOc1ccc(/C=C(/C#N)c2ccc3c(c2)OCO3)cc1	none
O=C1CC(c2ccccc2)CC(O)=C1C=NCc1cccc(C(F)(F)F)c1 (configuration not stated)	none
Cc1ccc(C)c(N2CCN(C(=O)c3ccc(S(=O)(=O)c4ccc(F)cc4)c([N+](=O)[O-])c3)CC2)c1	TEAD-YAP block 44
CCC1(c2ccccc2)C(=O)Nc2ccccc21 (configuration not stated)	none
O=c1c(-c2ccc(O)cc2)coc2cc(OC3OC(CO)C(O)C(O)C3O)cc(O)c12 (configuration not stated)	none
Cc1cc(OCC(=O)Nc2cccnc2)cc(C)c1Br	none
Cc1ccccc1CSc1nc(-c2cccs2)ccc1C#N	TEAD-YAP block 53
O=C1CCCN1CCCNc1nc(Nc2nccc3ccccc23)nc2c1ncn2C1CCCCC1	none
CCN(CC)C(=O)CSc1nc2n[nH]c(C)c2c(=N)n1-c1cccc(OC)c1	TEAD-YAP block 44
COc1ccc(-c2ccc(C(=O)Nc3cc(OC)c(OC)c(OC)c3)s2)cc1	TEAD-YAP block 36
c1cn(-c2ccc(Nc3nc(NCCN4CCOCC4)c4ncn(-c5ccsc5)c4n3)cc2)cn1	TEAD-YAP block 46.2
CC(=O)N1CCc2c(sc(NC(=O)c3ccccc3C)c2C#N)C1	TEAD-YAP block 50.5
Cc1cccc(NC(=O)Cc2ccc3c(c2)OCO3)n1	none
CCCCC1CN(CCC(=O)NCc2cc(C)n(C)n2)Cc2ccccc2O1 (configuration not stated)	none
COc1cc(/C=C2\SC(N)=NC2=O)ccc1OCC(=O)Nc1ccc(C)cc1	TEAD-YAP block 34
Cc1ccc(C(=O)Nc2nnc(SCC(=O)NCC3CCCO3)s2)cc1 (configuration not stated)	TEAD-YAP block 42
O=C(Nc1cccc([N+](=O)[O-])c1)C1C2CC3OC(=O)C1C3C2 (configuration not stated)	none
CC(SCc1ccccc1)C(=O)Nc1cccc(F)c1 (configuration not stated)	none
COc1ccc(Cc2nn3c(=O)/c(=C\c4ccccc4OC)sc3nc2=O)cc1	none
COc1cccc(C2=CC(c3cccc(F)c3)n3nnnc3N2)c1 (configuration not stated)	TEAD-YAP block 50
COc1ccc(Cn2c(O)c(C=NCc3ccc(F)cc3)c3ccccc3c2=O)cc1	none
CCOC(=O)N1CCN(c2cc(N3CCCC3)c(F)cc2[N+](=O)[O-])CC1	none
COc1ccccc1NC(=S)NCCN1CCOCC1	none
Cc1nc(Nc2cc(Nc3ccccn3)c(C(F)(F)F)cn2)cc(-c2cncnc2)n1	TEAD-YAP block 32.0
c1ccc(-n2cnc3c(NCc4cccnc4)nc(N4CCN(c5ccccn5)CC4)nc32)cc1	none
COc1ccc(O)c(CN2CCN(Cc3ccccc3OC)CC2)c1	MITF inh 69
CC(C)n1c(N2CCOCC2)nc2c(NCCN3CCOCC3)ncnc21	none
COc1cccc(N2C(=O)/C(=C/C=C/c3ccco3)C(=O)NC2=S)c1	MITF inh 56.9
CCOc1cc(Br)cc(/C=N/NC(=O)c2cccnc2)c1O	MITF inh 53, TEAD-YAP block 78
Fc1cc(-c2ccnc(Nc3cccc(CN4CCOCC4)c3)n2)cc(N2CCOCC2)c1	TEAD-YAP block 53
COc1ccc(/C=C2/SC(=S)N(CCC(=O)O)C2=O)cc1	TEAD-YAP block 58
CCN(CC)C(=O)c1oc2ccc(S(=O)(=O)N3CC(C)CC(C)C3)cc2c1C (configuration not stated)	TEAD-YAP block 40
CCOC(=O)c1ccc(NC(=O)C2(c3ccc(OC)c(OC)c3)CCCC2)cc1	none
CCN(C(=O)COc1ccccc1)c1nc(-c2ccccc2)cs1	none
O=C(COc1ccccc1[N+](=O)[O-])Nc1ccccn1	TEAD-YAP block 35.6
COc1ccc(-c2nc(NCCOc3ccccc3)c3ncn(CCN4CCCC4=O)c3n2)cc1	TEAD-YAP block 34
COc1ccc(-c2nc(NCCc3ccc(O)cc3)c3ncn(C(C)C)c3n2)cc1	TEAD-YAP block 61
O=C(O)CCCN1C(=O)/C(=C/c2c(F)cccc2Cl)SC1=S	TEAD-YAP block 60
Cc1ccn2cc(C(=O)Nc3cccc(F)c3)nc2c1	TEAD-YAP block 58.0
CCCSc1nnc2c(n1)OC(c1c(C)[nH]n(-c3ccccc3)c1=O)Nc1ccccc1-2 (configuration not stated)	MITF inh 61
CC1CCc2nc(NC(=O)c3ccco3)sc2C1 (configuration not stated)	TEAD-YAP block 74
O=[N+]([O-])c1ccc2ncnc(N3CCN(Cc4ccccc4)CC3)c2c1	none
Cc1cccc(-c2nc3ccccc3c(=O)n2Cc2ccccc2Cl)c1	none
CCC(=O)NC(c1cccc([N+](=O)[O-])c1)c1ccc2cccnc2c1O (configuration not stated)	none
COc1cccc(CNC(=O)c2nnc(-c3cccc(Cl)c3)o2)c1	none
COCCn1c(C)cc(C(=O)CSc2nnc3ccccn23)c1C	TEAD-YAP block 55
Cc1ccc(C)c(N(CC(=O)NCCSc2ccccn2)S(=O)(=O)c2ccccc2)c1	none
O=c1[nH]c(/C=C/c2cc(Br)ccc2F)c([N+](=O)[O-])c(=O)[nH]1	none
O=C(CSc1ccc(Cl)cc1)Nc1nc2ccc(-c3ccncc3)cc2s1	TEAD-YAP block 77
CC(=O)N(Cc1ccc(F)cc1)C1=C(NCc2ccccc2)C(=O)c2ccccc2C1=O	TEAD-YAP block 59.0
CC1=C(C#N)C(c2ccc(Cl)cc2Cl)C2=C(CC(C)(C)CC2=O)N1 (configuration not stated)	none
CC(C)Oc1ccc(NC(=O)c2cccc(Cl)c2)cc1	none
Cc1ccccc1C(=O)Nc1ccc(-c2nc3ccc(NC(=O)c4ccccc4C)cc3[nH]2)cc1	TEAD-YAP block 76.1
CCSc1nc(-c2ccccc2)ccc1C#N	none
Cc1nn(-c2ccc(F)cc2)c2ncc(C(=O)NCCCn3ccnc3)c(Cl)c12	TEAD-YAP block 65.4
O=[N+]([O-])c1ccc2nonc2c1Nc1cccc(O)c1	none
Cc1ccc(-c2cc(C(=O)Nc3nc4ccc(Br)cc4s3)c3ccccc3n2)s1	none
CC(=O)Nc1ccc2nc(-c3cc(C)ccc3C)[nH]c2c1	TEAD-YAP block 46
NC(=O)c1ccc(N2CCN(S(=O)(=O)c3ccc4ccccc4c3)CC2)c([N+](=O)[O-])c1	TEAD-YAP block 45
c1ccc(Nc2nc(NC3CC3)c3ncn(-c4ccsc4)c3n2)cc1	TEAD-YAP block 49
COc1ccc(-c2cccc3ccc(N4CCN(C(C)=O)CC4)nc23)c(OC)c1	none
c1ccc(-c2ncn(-c3ccc(Nc4nccc(-c5cccc(N6CCOCC6)c5)n4)cc3)n2)nc1	TEAD-YAP block 80
